Assay outcomes from PubChem.
Compounds with a hit are over-represented: about 6.1% of the library has one in this group of screens.
DRD3 antagonist – antagonists of human D3 dopamine receptor | P35462 | D3R cells, DiscoveRx beta-arrestin luminescence, antagonist mode; hits give low values | max response, negative = inhibition, % | 360,000 compounds, 2.5% hits; in the data active = max response below about -50%; inconclusive = no clear call, values can overlap the other calls
Target sequence (P35462 whole entry, looked up): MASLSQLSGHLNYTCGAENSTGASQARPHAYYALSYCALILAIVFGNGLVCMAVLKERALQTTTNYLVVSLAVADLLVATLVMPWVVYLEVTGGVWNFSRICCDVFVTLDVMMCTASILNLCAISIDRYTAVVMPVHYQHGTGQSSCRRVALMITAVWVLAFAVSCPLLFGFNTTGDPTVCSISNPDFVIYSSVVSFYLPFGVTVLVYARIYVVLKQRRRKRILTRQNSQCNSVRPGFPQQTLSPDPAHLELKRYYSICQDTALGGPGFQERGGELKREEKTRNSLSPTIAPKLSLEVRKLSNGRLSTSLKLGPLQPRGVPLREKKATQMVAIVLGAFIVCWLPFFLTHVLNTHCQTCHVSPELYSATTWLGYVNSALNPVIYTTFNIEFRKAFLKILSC
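Cells plated overnight at 1500 cells/well, then exposed to library compounds with dopamine controls for 90 minutes at 37 degrees C. DiscoveRx reagent added for 30–60 minutes at room temperature; luminescence read, quantitative HTS format.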
D1 PAM – potentiators of human D1 dopamine receptor; HEK293 TREx D1 cells, calcium flux, dopamine EC20 potentiation; AID 504651; P21728; 360,000 compounds, 0.036% hits; potentiation, % at 10 µM; in the data active = potentiation above about 30%
D1 antagonist – human D1 dopamine receptor antagonism; AID 504652; P21728; HEK293 TREx D1 cells, calcium flux, dopamine EC80; hits give low values; activity change, negative = inhibition, % at 10 µM; 360,000 compounds, 3.2% hits; in the data active = activity change below about -30%
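Inducible Hek293 Trex D1 cells (tetracycline, overnight, 30 C). Calcium dye 30–90 min RT. Antagonist mode: EC80 dopamine added after 180 s compound read.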
D1 agonist – agonists of human D1 dopamine receptor; P21728; HEK293 T-REx D1 cells, calcium flux, agonist mode; activation, % at 2 µM; 360,000 compounds, 1% hits; in the data active = activation above about 30%
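Tetracycline-induced HEK293 TREx D1 cells, force-coupled to calcium signalling, were dye-loaded with a no-wash calcium kit. Compound was pin-added after a 10 s baseline. Fluorescence was read kinetically at 1 cycle/s for 180 s, with calcium rises flagged as agonism.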
DRD3 agonist – activates the human D3 dopamine receptor; 410,000 compounds, 0.58% hits; D3R DiscoveRx beta-arrestin cells, luminescence, 90 min; P35462; max activation, %; in the data active = max activation above about 30%
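Agonist-mode cell screen: cells plated at 1500/well and incubated overnight at 37 °C, then exposed to library compounds for 90 min at 37 °C. Detection reagent was added for 30–60 min at room temperature, and luminescence was read.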
Of the large screens only hits and unclear results are named; the others gave an inactive call; ! = not confirmed by another sample.

Cc1ccc(S(=O)(=O)N(C)Cc2nc(-c3ccncc3)no2)cc1	none
CC(=O)c1cc2c(cc1NS(=O)(=O)c1ccc(C)cc1)OCCO2	D1 antagonist -37.3
O=C(c1cc2ccccc2oc1=O)N1CCN(Cc2ccc3c(c2)OCO3)CC1	none
CCCCCNC(=O)C1CCC(Cn2c(=O)c3sccc3n(CC)c2=O)CC1 (stereo unspecified)	none (no result: DRD3 antagonist)
c1ccc(SCCOCCN2CCOCC2)cc1	none
S=C(NCc1ccccc1)N1CCN(c2ccccc2)CC1	D1 antagonist -30.8
Cc1ccc(SCc2c(C(=O)N/N=C/c3ccncc3)nnn2-c2nonc2N)cc1	D1 antagonist -42
CC(C)=N/N=C1/NC(=O)C(c2ccc(Cl)cc2)S1 (stereo unspecified)	DRD3 antagonist -96 (no result: D1 PAM, D1 antagonist, D1 agonist)
OCCOCCOc1ccccc1OCCOCCO	D1 antagonist -86
OCCC1CN(Cc2cccc(-c3ccco3)c2)CCN1Cc1ccsc1 (stereo unspecified)	DRD3 antagonist -77
O=C(CNC(=O)c1ccc(C(F)(F)F)cc1)OC(C(=O)Nc1cc(C(F)(F)F)ccc1Cl)c1ccccc1 (stereo unspecified)	none (no result: DRD3 antagonist, DRD3 agonist)
COc1ccc(N2CCN(C(=O)C3CCCN(S(=O)(=O)c4ccc5c(c4)oc(=O)n5C)C3)CC2)cc1 (stereo unspecified)	D1 antagonist -45!
CC1=C(C(=O)NCCc2ccc(Cl)cc2)C2(CCCCC2)OC1=O	none (no result: DRD3 antagonist)
COc1ccc(NC(=O)CN(C)C(=O)C2=COCCO2)cc1	DRD3 antagonist -58.8
CCOC(=O)c1sc2ccccc2c1S(=O)(=O)Nc1c(C)cccc1C	none (no result: DRD3 antagonist)
O=[N+]([O-])c1cccc(-c2cn3nc(-c4ccccc4)c(-c4ccccc4)nc3n2)c1	none
Cc1ccc(NC(=O)Cn2c(C)cc(C)c(C#N)c2=O)cc1F	none (no result: DRD3 antagonist)
Cc1cc(C)cc(NC(=O)N2CCCN(c3c(Cl)cncc3Cl)CC2)c1	D1 antagonist -33
COc1ccccc1N1CCN(C2CCCN(S(=O)(=O)c3ccc(C)cc3)C2)CC1 (stereo unspecified)	DRD3 antagonist -80
Cc1ccc(N(C(=O)CNC(=O)c2ccco2)C(C(=O)NC2CCCC2)c2cccnc2)cc1 (stereo unspecified)	none
O=C(COc1ccccc1)NCC(c1ccc(Cl)cc1)N1CCCCC1 (stereo unspecified)	none (no result: DRD3 antagonist)
O=C(NC1CC2CCCC(C1)N2Cc1ccccc1)c1ccc([N+](=O)[O-])cc1 (stereo unspecified)	DRD3 antagonist -89, D1 antagonist -57
C(=C\c1ccccc1)/CN1CCN(C(c2cccs2)c2nnnn2Cc2ccccc2)CC1 (stereo unspecified)	DRD3 antagonist -73 (no result: D1 PAM, D1 antagonist, D1 agonist)
CC[C@@H](C(=O)[C@@H](C)[C@@H](O)[C@H](C)[C@@H]1O[C@@H]([C@@H](CC)C(=O)O)CC[C@@H]1C)[C@H]1O[C@]2(C=C[C@@H](O)[C@]3(CC[C@@](C)([C@H]4CC[C@](O)(CC)[C@H](C)O4)O3)O2)[C@H](C)C[C@@H]1C	DRD3 agonist 249 (no result: D1 PAM, D1 antagonist, D1 agonist)
CC1(C(=O)OCC(=O)Nc2cccc(S(=O)(=O)NC3=NCCCCC3)c2)CC1(Cl)Cl (stereo unspecified)	DRD3 agonist 45
Cc1ccc(SCC(=O)Nc2ccc(N3CCN(C)CC3)c(F)c2)c(C)c1	DRD3 antagonist -98.1 (no result: D1 PAM)
Cc1ccc(NC(=O)CSc2ccc(-c3ccc4c(c3)OCO4)nn2)cc1F	none
Cc1c(-c2ccccc2)c(=O)oc2c(CN3CCN(C)CC3)c(O)ccc12	none (no result: DRD3 antagonist)
Nc1[nH]n2c(=O)cc(-c3ccccc3)nc2c1N=Nc1ccc(S(N)(=O)=O)cc1	DRD3 antagonist inconclusive
COc1ccc(OC)c(-c2cc(C(=O)Nc3c(C)nn(Cc4ccc(C)cc4)c3C)no2)c1	DRD3 agonist 34.6 (no result: DRD3 antagonist)
COc1ccc(N(C)S(=O)(=O)c2cccc(C(=O)NCC(c3cccs3)N(C)C)c2)cc1 (stereo unspecified)	DRD3 antagonist -67
CCOC(=O)/C=C/S(=O)(=O)c1ccc(NC(C)=O)cc1	DRD3 antagonist -76
Cc1c(Cl)cccc1NC(=O)Nc1ccc2snnc2c1	D1 agonist 39 (no result: DRD3 antagonist)
CCCCOc1ccc(C(=O)NNC(=O)C2C3C=CC(C3)C2C(=O)O)cc1 (stereo unspecified)	D1 antagonist -82.0
CCOC(=O)c1c(-c2ccc(OC)cc2)csc1NC(=O)CCN1C(=O)c2ccccc2C1=O	none
CNC(=O)c1ccc(NC(=O)COc2ccc(-c3nn(C)c(=O)c4ccccc34)cc2)cc1	none (no result: DRD3 antagonist)
